Data as given in the supplement of paper PMC10849652.
The full data set covers some 7,900 targets. This sample favours those with a hit. About 0.6% of all pairs of compound and target were hits. Unmarked numbers belong to inactive results.

What was measured:
Experiment in all cases: log2 fold change, soluble protein after heating vs DMSO (PISA); higher = thermal stabilisation; K562 cells, 10 uM, 30 min; active = over 0.2 and 3.5 SD of the protein, either way, in both replicates (recomputed)
[1] = compound: COC1=CC=C(C=C1)CN2C=CC3=C2C=C(C=C3)C(=O)NO
Outline: (§1)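 For each measurement, 10 μM compound was applied for 30 min to K562 cells at 2×10^6 cells/mL. Aliquots were heated for 3 min across 48°C-58°C, pooled, and extracted in PBS with 0.5% NP-40 at 4°C; the supernatant after 21,000xg for 90 min was soluble protein. This was quantified by TMTpro 16plex LC-MS/MS with channel sums equalised, and thermal stability was reported relative to control samples from duplicates, on a log2 fold-change scale.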

[2] = compound: CON(C)C(=O)N1N=C(c2cc(F)ccc2F)S[C@@]1(CCCN)c1ccccc1 [filanesib]
Outline: as §1

[3] = compound: CO[C@H]1C[C@@H]2CC[C@@H](C)[C@@](O)(O2)C(=O)C(=O)N2CCCC[C@H]2C(=O)O[C@H]([C@H](C)C[C@@H]2CC[C@H](n3cnnn3)[C@H](OC)C2)CC(=O)[C@H](C)/C=C(\C)[C@@H](O)[C@@H](OC)C(=O)[C@H](C)C[C@H](C)/C=C/C=C/C=C/1C [zotarolimus]
Outline: as §1

[4] = compound: COc1cc(C(=O)O)ccc1NC(=O)[C@@H]1N[C@@H](CC(C)(C)C)[C@](C#N)(c2ccc(Cl)cc2F)[C@H]1c1cccc(Cl)c1F [idasanutlin]
Outline: as §1

[5] = compound: COc1cc(Nc2ncc3c(n2)-c2ccc(Cl)cc2C(c2c(F)cccc2OC)=NC3)ccc1C(=O)O [alisertib]
Outline: as §1

[6] = compound: COc1cc2nc(-c3cc(F)ccc3O)nc(N[C@@H]3CNC[C@H]3C(C)(C)O)c2cc1OC
Outline: as §1

[7] = compound: COc1cc2ncnc(Nc3ccc(F)c(Cl)c3)c2cc1OCCCN1CCOCC1 [gefitinib]
Outline: as §1

[8] = compound: COc1cccc2cc(-c3nc([C@H]4CC[C@H](C(=O)O)CC4)n4ncnc(N)c34)[nH]c12
Outline: as §1

[9] = compound: CS(=O)(=O)CCNCc1ccc(-c2ccc3ncnc(Nc4ccc(OCc5cccc(F)c5)c(Cl)c4)c3c2)o1 [lapatinib]
Outline: as §1

[10] = compound: CS(=O)(=O)N1CCN(Cc2cc3nc(-c4cccc5[nH]ncc45)nc(N4CCOCC4)c3s2)CC1 [pictilisib]
Outline: as §1

UniProt Q9HB40, sequence (Q9HB40 whole entry, looked up): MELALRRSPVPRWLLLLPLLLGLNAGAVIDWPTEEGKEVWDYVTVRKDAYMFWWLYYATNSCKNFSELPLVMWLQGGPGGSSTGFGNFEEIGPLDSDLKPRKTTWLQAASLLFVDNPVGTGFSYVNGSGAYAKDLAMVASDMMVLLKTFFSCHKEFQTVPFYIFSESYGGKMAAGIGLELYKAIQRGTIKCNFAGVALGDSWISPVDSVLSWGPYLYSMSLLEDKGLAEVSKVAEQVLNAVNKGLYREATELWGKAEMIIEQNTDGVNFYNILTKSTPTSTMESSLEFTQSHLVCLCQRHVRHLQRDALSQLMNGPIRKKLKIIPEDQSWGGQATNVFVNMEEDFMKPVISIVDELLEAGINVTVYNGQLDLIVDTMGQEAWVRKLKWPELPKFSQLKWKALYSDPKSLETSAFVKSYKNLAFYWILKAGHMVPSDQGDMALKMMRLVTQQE
UniProt O43818, sequence (O43818 whole entry, looked up): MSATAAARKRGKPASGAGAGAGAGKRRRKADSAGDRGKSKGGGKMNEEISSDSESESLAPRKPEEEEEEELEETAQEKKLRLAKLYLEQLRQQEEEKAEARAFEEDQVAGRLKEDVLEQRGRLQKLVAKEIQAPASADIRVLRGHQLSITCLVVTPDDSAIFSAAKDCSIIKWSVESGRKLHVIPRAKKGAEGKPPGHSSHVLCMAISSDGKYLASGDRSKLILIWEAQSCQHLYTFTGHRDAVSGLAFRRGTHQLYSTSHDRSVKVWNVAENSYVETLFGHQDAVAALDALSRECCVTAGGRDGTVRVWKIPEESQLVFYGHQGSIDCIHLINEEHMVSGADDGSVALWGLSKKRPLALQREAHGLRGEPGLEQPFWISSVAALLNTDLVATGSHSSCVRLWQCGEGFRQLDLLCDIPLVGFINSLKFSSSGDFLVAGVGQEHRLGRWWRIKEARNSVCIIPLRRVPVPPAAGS
UniProt Q53H47, sequence (Q53H47 whole entry, looked up): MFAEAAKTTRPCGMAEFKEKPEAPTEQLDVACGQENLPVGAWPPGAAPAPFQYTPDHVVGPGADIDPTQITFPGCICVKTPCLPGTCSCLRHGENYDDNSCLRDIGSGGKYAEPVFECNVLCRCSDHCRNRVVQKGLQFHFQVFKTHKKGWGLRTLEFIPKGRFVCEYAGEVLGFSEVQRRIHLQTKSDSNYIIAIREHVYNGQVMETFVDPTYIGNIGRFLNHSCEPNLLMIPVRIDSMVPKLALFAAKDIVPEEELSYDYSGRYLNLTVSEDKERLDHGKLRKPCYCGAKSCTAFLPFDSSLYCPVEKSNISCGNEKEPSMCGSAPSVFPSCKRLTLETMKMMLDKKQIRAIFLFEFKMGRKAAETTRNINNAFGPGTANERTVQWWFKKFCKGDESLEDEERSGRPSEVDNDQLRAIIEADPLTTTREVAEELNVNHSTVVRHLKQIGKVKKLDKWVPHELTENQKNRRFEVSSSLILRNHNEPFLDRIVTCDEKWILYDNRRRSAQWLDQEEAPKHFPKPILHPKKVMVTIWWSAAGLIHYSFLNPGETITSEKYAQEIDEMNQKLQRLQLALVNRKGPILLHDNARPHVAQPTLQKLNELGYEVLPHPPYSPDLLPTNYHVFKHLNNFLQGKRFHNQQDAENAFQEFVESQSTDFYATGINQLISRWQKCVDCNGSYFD
UniProt Q5T160, sequence (Q5T160 whole entry, looked up): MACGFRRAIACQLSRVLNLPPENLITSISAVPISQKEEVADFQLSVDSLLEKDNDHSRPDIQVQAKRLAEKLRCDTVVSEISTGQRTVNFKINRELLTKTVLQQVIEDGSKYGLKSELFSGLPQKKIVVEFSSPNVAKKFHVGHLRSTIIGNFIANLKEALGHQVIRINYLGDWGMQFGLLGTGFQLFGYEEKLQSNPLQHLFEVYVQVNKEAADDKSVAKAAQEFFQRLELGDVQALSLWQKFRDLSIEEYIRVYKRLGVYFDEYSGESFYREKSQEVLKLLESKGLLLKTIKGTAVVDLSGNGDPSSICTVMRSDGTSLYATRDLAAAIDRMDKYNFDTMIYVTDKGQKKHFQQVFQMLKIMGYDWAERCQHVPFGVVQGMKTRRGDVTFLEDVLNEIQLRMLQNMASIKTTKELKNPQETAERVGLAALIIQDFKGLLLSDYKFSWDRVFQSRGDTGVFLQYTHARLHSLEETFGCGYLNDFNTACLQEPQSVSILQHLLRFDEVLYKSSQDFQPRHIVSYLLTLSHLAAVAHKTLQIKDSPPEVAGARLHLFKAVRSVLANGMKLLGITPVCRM
UniProt Q14498, sequence (Q14498 whole entry, looked up): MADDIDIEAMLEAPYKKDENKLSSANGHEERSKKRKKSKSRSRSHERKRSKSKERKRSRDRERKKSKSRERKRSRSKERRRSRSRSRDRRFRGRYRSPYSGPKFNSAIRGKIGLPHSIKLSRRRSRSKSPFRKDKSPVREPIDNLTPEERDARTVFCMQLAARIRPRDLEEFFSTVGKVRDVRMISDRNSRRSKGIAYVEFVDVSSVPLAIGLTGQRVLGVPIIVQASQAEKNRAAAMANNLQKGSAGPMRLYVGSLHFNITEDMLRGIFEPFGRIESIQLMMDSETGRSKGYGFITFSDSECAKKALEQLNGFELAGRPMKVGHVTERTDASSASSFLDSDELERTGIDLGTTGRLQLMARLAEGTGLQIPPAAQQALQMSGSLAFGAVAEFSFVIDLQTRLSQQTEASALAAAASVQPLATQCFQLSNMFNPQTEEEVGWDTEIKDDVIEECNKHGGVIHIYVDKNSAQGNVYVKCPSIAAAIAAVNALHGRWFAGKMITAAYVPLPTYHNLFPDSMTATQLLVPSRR
UniProt Q13530, sequence (Q13530 whole entry, looked up): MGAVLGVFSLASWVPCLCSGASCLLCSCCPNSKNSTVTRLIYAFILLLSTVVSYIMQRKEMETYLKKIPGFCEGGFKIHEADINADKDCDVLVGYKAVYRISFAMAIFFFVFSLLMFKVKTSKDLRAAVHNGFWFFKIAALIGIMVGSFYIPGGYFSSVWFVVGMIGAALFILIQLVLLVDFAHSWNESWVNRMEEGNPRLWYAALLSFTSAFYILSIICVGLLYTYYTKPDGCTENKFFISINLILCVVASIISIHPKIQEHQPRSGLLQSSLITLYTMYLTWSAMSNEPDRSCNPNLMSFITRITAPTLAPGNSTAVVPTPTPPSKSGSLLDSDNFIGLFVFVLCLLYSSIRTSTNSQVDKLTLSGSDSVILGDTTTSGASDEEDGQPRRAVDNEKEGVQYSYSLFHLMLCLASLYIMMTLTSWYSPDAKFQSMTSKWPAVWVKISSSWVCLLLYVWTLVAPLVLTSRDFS
UniProt Q7L4I2, sequence (Q7L4I2 whole entry, looked up): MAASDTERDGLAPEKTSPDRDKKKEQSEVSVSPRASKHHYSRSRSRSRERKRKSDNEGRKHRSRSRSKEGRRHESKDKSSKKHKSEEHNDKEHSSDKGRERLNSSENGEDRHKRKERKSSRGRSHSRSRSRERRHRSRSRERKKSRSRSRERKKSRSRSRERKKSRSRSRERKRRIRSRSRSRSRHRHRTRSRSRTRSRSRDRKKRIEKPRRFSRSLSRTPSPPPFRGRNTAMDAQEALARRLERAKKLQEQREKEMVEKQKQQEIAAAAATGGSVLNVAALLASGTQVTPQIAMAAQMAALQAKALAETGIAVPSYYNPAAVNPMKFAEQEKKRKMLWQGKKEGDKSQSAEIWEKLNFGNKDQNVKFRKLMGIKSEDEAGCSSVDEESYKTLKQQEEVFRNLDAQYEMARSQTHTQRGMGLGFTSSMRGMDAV
UniProt Q8TC12, sequence (Q8TC12 whole entry, looked up): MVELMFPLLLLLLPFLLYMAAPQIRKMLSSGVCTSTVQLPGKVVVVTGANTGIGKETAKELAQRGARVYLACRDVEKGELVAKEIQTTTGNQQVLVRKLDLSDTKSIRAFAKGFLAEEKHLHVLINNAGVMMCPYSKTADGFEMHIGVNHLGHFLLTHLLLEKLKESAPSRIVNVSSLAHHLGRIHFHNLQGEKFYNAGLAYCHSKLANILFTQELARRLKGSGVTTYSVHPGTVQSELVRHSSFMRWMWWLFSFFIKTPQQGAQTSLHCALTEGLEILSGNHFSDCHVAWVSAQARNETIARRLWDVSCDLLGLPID
UniProt Q15418, sequence (Q15418 whole entry, looked up): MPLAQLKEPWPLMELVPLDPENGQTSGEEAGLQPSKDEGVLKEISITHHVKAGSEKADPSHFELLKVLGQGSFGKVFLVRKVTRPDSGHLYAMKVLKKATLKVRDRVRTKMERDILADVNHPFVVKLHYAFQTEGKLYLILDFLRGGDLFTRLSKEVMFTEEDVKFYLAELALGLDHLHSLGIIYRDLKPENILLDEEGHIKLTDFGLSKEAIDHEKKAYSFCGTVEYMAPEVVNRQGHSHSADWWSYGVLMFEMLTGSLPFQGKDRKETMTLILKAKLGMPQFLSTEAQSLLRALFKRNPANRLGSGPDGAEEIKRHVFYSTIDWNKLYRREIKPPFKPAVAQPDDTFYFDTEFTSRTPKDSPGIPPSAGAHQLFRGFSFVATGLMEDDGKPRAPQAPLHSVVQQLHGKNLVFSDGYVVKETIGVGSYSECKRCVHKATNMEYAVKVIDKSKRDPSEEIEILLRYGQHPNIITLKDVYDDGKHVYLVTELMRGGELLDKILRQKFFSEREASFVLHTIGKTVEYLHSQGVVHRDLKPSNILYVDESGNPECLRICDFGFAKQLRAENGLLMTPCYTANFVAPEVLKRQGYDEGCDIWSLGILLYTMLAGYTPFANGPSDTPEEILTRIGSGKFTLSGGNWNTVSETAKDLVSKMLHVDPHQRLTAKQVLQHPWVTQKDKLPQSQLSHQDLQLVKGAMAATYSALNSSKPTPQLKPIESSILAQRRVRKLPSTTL

Row | Target | log2 fold change [1] | log2 fold change [2] | log2 fold change [3] | log2 fold change [4] | log2 fold change [5] | log2 fold change [6] | log2 fold change [7] | log2 fold change [8] | log2 fold change [9] | log2 fold change [10]
1 | RDH11 (UniProt Q8TC12) | 0.087 | -0.046 | 0.093 | 0.032 | -0.01 | -0.333 | 0.071 | 0 | 0.03 | 0.241
2 | RBM39 (UniProt Q14498) | 0.117 | 0.129 | -0.006 | 0.262 | -0.058 | -0.055 | -0.019 | 0.009 | 0.026 | -0.014
3 | SETMAR (UniProt Q53H47) | -0.135 | -0.065 | 0.048 | -0.037 | 0.014 | -0.002 | -0.044 | 0.004 | 0.018 | -0.009
4 | RBBP6 (UniProt Q7Z6E9) | 0.101 | 0.468 (active) | -0.052 | 0.089 | 0.044 | -0.099 | -0.02 | 0.146 | 0.101 | 0.016
5 | RAVER1 (UniProt E9PAU2) | 0.032 | -0.244 | 0.258 | 0.024 | 0.372 | -0.898 | 0.082 | -0.099 | 0.049 | -0.002
6 | RIOK3 (UniProt O14730) | -0.039 | -0.049 | -0.019 | 0.052 | -0.029 | -0.009 | 0.007 | 0.01 | 0.003 | 0.095
7 | SIK3 (UniProt H0Y4E8) | -0.015 | 0.085 | -0.073 | -0.065 | -0.018 | 0.077 | -0.026 | 0.466 | 0.036 | -0.007
8 | SETD3 (UniProt Q86TU7) | -0.254 (active) | -0.132 | 0.009 | -0.086 | -0.022 | 0.052 | 0.017 | 0.048 | -0.013 | 0.03
9 | RNF167 (UniProt Q9H6Y7) | -0.062 | -0.032 | -0.033 | 0.018 | -0.014 | -0.084 | -0.013 | 0.016 | 0.024 | -0.029
10 | RRP9 (UniProt O43818) | -0.011 | 0.143 | -0.059 | 0.171 | -0.14 | -0.061 | 0.027 | 0.047 | 0.037 | -0.04
11 | RPS2 (UniProt P15880) | -0.049 | 0.214 | -0.013 | 0.114 | -0.1 | -0.027 | -0.05 | -0.184 | 0.094 | -0.143
12 | RSRC2 (UniProt Q7L4I2) | 0.033 | 0.066 | -0.002 | 0.048 | -0.102 | 0.034 | 0.005 | 0.022 | -0.021 | 0.011
13 | RARS2 (UniProt Q5T160) | 0.009 | -0.245 (active) | 0.007 | -0.071 | -0.016 | -0.028 | -0.013 | 0.051 | 0.051 | -0.031
14 | RPS6KA1 isoform 2 (UniProt Q15418) | 0.087 | -0.022 | 0.025 | -0.016 | -0.01 | -0.202 | -0.062 | 0 | 0.013 | -0.053
15 | SCPEP1 (UniProt Q9HB40) | 0.078 | -0.082 | 0.009 | 0.002 | 0.007 | -0.058 | -0.014 | 0.057 | -0.021 | 0.096
16 | RFC3 (UniProt P40938) | 0.125 | -0.046 | -0.026 | -0.088 | -0.021 | -0.042 | 0.008 | 0.024 | 0.037 | 0.035
17 | SERINC3 (UniProt Q13530) | -0.015 | -0.222 | -0.062 | 0.136 | 0 | -0.17 | -0.069 | 0.042 | -0.181 | 0.181
